High-throughput results deposited in PubChem BioAssay by National Center for Advancing Translational Sciences (NCATS).
FBPA coupling cs – counter-screen for Giardia aldolase inhibitors: coupling enzyme system | coupling enzyme system counterscreen, AmpLite Red fluorescence | 290,000 compounds, 0.67% hits | activity change, negative = inhibition, % at 58.2 µM, hits read low; in the data active = activity change below about -30%
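Counterscreen lacking aldolase: glyceraldehyde-3-phosphate coupling-enzyme reagent preincubated 10 min at RT with compound (at 57.5 uM final), then substrate/coupling system with AmpLite Red added; fluorescence read at 525/598 nm after 20 min RT.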
G9a block – blocks human histone lysine methyltransferase G9a | G9a H3K9 monomethylation, AlphaScreen, 2 h | Q96KQ7 | 350,000 compounds, 8.8% hits | Potency, µM (doses to about 102 µM), for inactives: top-dose activity, negative = inhibition, actives largely listed as inhibitors; note: potency is the fitted concentration of half-maximal effect; nearly all actives have a fitted effect of over 75% in size
Target sequence (Q96KQ7 913-1193 limits assumed): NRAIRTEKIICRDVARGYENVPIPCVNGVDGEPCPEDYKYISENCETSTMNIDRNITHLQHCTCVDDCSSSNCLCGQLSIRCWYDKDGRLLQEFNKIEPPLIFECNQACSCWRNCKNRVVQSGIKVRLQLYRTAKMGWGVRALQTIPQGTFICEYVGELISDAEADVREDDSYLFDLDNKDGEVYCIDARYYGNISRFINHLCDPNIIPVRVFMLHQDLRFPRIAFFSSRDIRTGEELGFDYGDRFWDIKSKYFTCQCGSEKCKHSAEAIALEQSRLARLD
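Compounds were preincubated with 20 nM G9a for 15 min, after which biotinylated H3K9 peptide (500 nM) and SAM (20 uM) started a 2 h room-temperature reaction. Monomethylated product was quantified by antibody-based AlphaScreen chemiluminescence.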
Tau FP inhib – blocks human tau fibril formation measured by polarization. K18 P301L tau heparin fibrillization, Alexa594 FP, 6 h. Potency, µM (titrated, usually from 57.7 µM), for the others: top-dose activity, negative = inhibition, hits mostly inhibitors. 280,000 compounds, 0.39% hits. AID 1468; note: potency is the fitted concentration of half-maximal effect; nearly all actives have a fitted effect of over 55% in size
Target sequence (P10636 561-689 P618L limits assumed): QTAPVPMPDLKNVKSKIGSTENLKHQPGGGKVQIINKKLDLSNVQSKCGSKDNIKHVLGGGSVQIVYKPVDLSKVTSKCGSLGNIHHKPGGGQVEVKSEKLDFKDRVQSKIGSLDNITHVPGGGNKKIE
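FP of Alexa 594-tau after heparin (20 uM) induction. Substrate: human K18 P301L, 15 uM unlabeled, 0.24 uM labeled. Buffer 100 mM sodium acetate pH 7. 6 hr, 37 C.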
Sfp PPTase inh – blocks B. subtilis Sfp PPTase activity. 310,000 compounds, 3.5% hits. Q9F4F7. Biochemical Sfp PPTase activity, qHTS. Potency, µM, without a hit: largest response in the series, negative = inhibition, actives largely listed as inhibitors;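 note: the enzyme is Sfp with the accession as filed and its product quenches rhodamine fluorescence; potency is the fitted concentration of half-maximal effect; 0% = enzyme reaction without inhibitor and -100% = no enzyme wells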
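Sfp 15 nM + cpd, 15 min RT; start w/ rhodamine-CoA 5 uM, BHQ-2-YbbR 12.5 uM (final); 50 mM Hepes pH 7.6, 10 mM MgCl2, 0.01% NP-40, 0.01% BSA; read 525/598 nm at 0 and 30 min.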
Tau fluor counter – counter-screen for tau fibril formation inhibitors; tau K18 P301L Alexa594 fluorescence, heparin fibrillization; 280,000 compounds, 0.93% hits; Potency, µM (titrated, usually from 57.7 µM), for the others: at the highest dose activity change, negative = decrease; AID 1463; note: potency is the fitted concentration of half-maximal effect; nearly all actives have a fitted effect of over 55% in size
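Human K18 P301L tau (15 uM unlabeled plus 0.24 uM Alexa 594-labeled, final) in 100 mM sodium acetate pH 7 was mixed with compound and 20 uM heparin and incubated 6 hr at 37 C.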
Tau fibril ThT – inhibitors of human tau fibril formation, thioflavin T binding | recombinant tau K18 P301L, heparin-induced fibrillization, ThT fluorescence | Potency, µM (top dose mostly 57.4 µM), inactives show at the top dose activity, negative = inhibition, most hits filed as inhibitors | 270,000 compounds, 2.1% hits | AID 1460; note: potency is the fitted concentration of half-maximal effect; nearly all actives have a fitted effect of over 55% in size
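Using a mix of unlabeled (15 uM) and Alexa 594-labeled (0.24 uM) tau K18 P301L, heparin-triggered fibrillization over 6 hr at 37 C was scored by ThT fluorescence.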
* marks the source's active call; other numbers are inactive results; u = inconclusive; x = not tested or not shown; ! = not confirmed by another sample; [ ] = remark or other dose. This is a sample that favours compounds with a hit; in the whole collection about 11% have one here. Unless noted, calls come from the whole dose curve; as a rule, active = well fitted curve in the direction sought with a large enough effect; inconclusive = small, poorly fitted or top-dose-only effect, or another doubt; inactive = no such curve, though single readings can be large; an effect the other way counts as inactive or inconclusive. Unless noted, % is set by controls: 0 for no effect and ±100 for the full control effect.

SMILES | FBPA coupling cs | G9a block | Tau FP inhib | Sfp PPTase inh | Tau fluor counter | Tau fibril ThT
CCOc1ccc(-n2c(=O)c3c(C)c(C)sc3n(CC(=O)N3CCC(C)CC3)c2=O)cc1 | x | -3%[59 µM] | -5% | x | -18% | -15%
OC(COCc1cccs1)CN1CCN(c2cccc(Cl)c2)CC1 (stereo unspecified) | -1 | 10µM* | 12% | u | -2% | -17%
Cc1ccc(-n2nc(CO)c(C(=O)NCCCc3ccccc3)n2)cc1C | x | 22%[59 µM] | -1% | x | -2% | 4%
CN1CCN(C(=O)c2ccc3c(c2)NC(=O)/C(=C/c2ccccc2)S3)CC1 | 4 | u | x | -13% | x | x
O=[N+]([O-])c1ccc(NC(=S)N/C(=N/CS(=O)(=O)c2ccccc2)c2ccccc2)cc1 | 1 | 11µM* | -7% | -7% | -22% | u
CC(C)CC(C(=O)OCC(=O)c1c(N)n(C)c(=O)n(C)c1=O)N1C(=O)c2ccccc2C1=O (stereo unspecified) | -1 | 11µM* | u | -17% | u | -1%
Nn1cnnc1N/N=C/c1cc(Br)cc(Br)c1O | -13 | 24%[2.33 µM] | -10% | 10% | u | 14µM*
Cc1sc(NC(=O)c2ccco2)nc1-c1ccc2c(c1)CC(C)N2C(=O)C1CC1 (stereo unspecified) | -7 | 45µM* | -5% | -18% | u | u
COc1ccc2c(c1)sc(N)[n+]2Cc1cc(C)cc2cccnc12 | 4 | 50µM* | 7% | -3% | 3% | 1%
CC1CCC(C(=O)NNC(=O)c2cc(-c3ccco3)[nH]n2)CC1 (stereo unspecified) | 3 | 43%[59 µM] | -4% | 9% | -12% | u
O=C(CSc1nnc(SCc2ccc(Cl)cc2)s1)N/N=C/c1c[nH]c2ccccc12 | -10 | u | u | -23% | u | 0%
CCc1ccccc1Nc1nc2cc(Cl)c(Cl)cc2nc1-n1nc(C)cc1C | x | 11%[59 µM] | -7% | x | -5% | 1%
CCn1cnc2sc(C(=O)N(Cc3ccc(N(C)C)cc3)Cc3ccco3)c(C)c2c1=O | -1 | 16µM* | 0% | u | u | u
CCOC(=O)C1CCN(S(=O)(=O)c2c(Cl)ccc3nonc23)CC1 | x | 50µM* | x | -17% | x | x
CC[C@@]1(c2cccc(C)c2)C(=O)N(C(=O)OC)N1C(=O)OC | -1 | 45µM* | x | -24% | x | x
Cc1cc2occ(CC(=O)N(C)CC(=O)Nc3cccc(F)c3)c2cc1C | -7 | x | x | 19% | x | x
COc1cc(CNCc2ccccn2)ccc1OCc1ccccc1Cl | 3 | u | -3% | 1% | 5% | 2%
COc1ccc(C2=CC3=C(Br)C(=O)C(C)(O)C(=O)C3=CO2)cc1 (stereo unspecified) | -3 | u | u | -24% | u | 18µM*!
Cc1ccc(NS(=O)(=O)c2cc(C(=O)NCc3ccccn3)ccc2Cl)cc1C | x | 9% | 1% | 6% | -17% | -10%
OC(CNCC1CCCO1)Cn1c2ccc(Cl)cc2c2cc(Cl)ccc21 (stereo unspecified) | 0 | 0%[2.33 µM] | u | 50µM* | u | u
Cc1ccc(OCCCCN2CCc3ccccc3C2)cc1 | 1 | u | x | 1% | x | x
CC(c1ccccc1)N1CCC(CNC(=S)Nc2cccc(Cl)c2)C1 (stereo unspecified) | 0 | -51% | u | 4% | u | -1%
O=C([C@@H]1Cc2ccccc2CN1)N1CCN(Cc2ccccc2)CC1 | 2 | 32µM* | x | -8% | x | x
C/C(=N/NS(=O)(=O)c1ccc(Cl)cc1)c1ccncc1 | 0 | x | x | -9% | x | x
CC1=C(c2ccc(Cl)cc2)S(=O)(=O)NC1=NCc1ccc(C)cc1 | x | u | 4% | x | -9% | -14%
